Screening results (PubChem BioAssay)
SARS PLP yeast = blocks SARS-CoV papain-like protease in a yeast assay; S. cerevisiae expressing SARS-CoV PLpro, growth rescue; Potency, µM (top dose mostly 32.9 µM), actives largely listed as activators; 330,000 tested, 0.19% active; AID 485353; calls by dose curve; also: nearly all actives have a fitted effect of over 55% in size
TbPYK inhibitor = blocks Trypanosoma brucei pyruvate kinase. Q57TT1. TbPYK enzyme, Kinase-Glo Plus ATP luminescence, 45 min. Potency, µM (highest dose often 76.8 µM), actives largely listed as inhibitors. 410,000 tested, 0.12% active. AID 624173; also: nearly all actives have a fitted effect of over 50% in size
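Assay buffer: 50 mM TEA pH 7.2, 100 mM KCl, 10 mM MgCl2, 0.05% BSA, 0.01% Tween-20. Pyruvate kinase from T. brucei plus substrate met compound, then ADP (130 uM final). Luminescence was read post 45 min RT.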
Sm TGR inh = S. mansoni TGR enzyme inhibition. Q962Y6. 360,000 tested, 3% active. AID 485364. purified TGR, DTNB reduction, TNB absorbance 405 nm. Potency, µM (highest dose often 114 µM), hits mostly inhibitors; also: nearly all actives have a fitted effect of over 60% in size
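Kinetic colorimetric format: TGR-catalysed, NADPH-driven DTNB reduction monitored via TNB absorbance. Enzyme dispensed at 20 nM; compound exposure 15 min at room temperature before reaction start.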
AmpC no deterg = AmpC beta-lactamase inhibition without detergent. P00811. AmpC nitrocefin hydrolysis, absorbance 480 nm, 0.0001% Triton. Potency, µM (highest dose often 57.1 µM), actives largely listed as inhibitors. 330,000 tested, 0.52% active. AID 485341; also: nearly all actives have a fitted effect of over 20% in size
Target sequence (P00811 whole entry, looked up): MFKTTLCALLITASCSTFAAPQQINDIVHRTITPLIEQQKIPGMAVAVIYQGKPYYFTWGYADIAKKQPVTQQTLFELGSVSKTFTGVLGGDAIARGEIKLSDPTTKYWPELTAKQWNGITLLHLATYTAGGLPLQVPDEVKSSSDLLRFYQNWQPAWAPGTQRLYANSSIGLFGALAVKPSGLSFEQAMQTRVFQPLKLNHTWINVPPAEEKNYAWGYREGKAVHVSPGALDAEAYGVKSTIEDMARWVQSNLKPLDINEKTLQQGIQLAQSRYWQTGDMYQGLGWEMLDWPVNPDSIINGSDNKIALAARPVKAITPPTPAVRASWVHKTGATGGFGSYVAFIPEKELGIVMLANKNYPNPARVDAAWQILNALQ
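20 mM phosphate pH 7.0 + 0.01% (detergent screen) or 0.0001% Triton X-100; 5.3 nM AmpC reagent; cpd preinc 15 min RT; nitrocefin (800 uM stock) to start; A480 q20 s × 4 min; Activity was normalised to no-enzyme and no-compound control wells.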
AmpC detergent = blocks E. coli AmpC beta-lactamase in detergent assay | AID 485294 | 370,000 tested, 0.041% active | AmpC hydrolysis of nitrocefin, absorbance 480 nm, 0.01% Triton | Potency, µM (top dose mostly 114 µM), usual class: inhibitors | P00811; also: nearly all actives have a fitted effect of over 25% in size
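AmpC (5.3 nM in the dispensed reagent) in 20 mM phosphate pH 7.0 with 0.01% (detergent screen) or 0.0001% Triton X-100 was preincubated with compounds for 15 min at room temperature. Nitrocefin was then added from an 800 uM solution, and hydrolysis was followed at 480 nm.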
RE007 growth inh = less growth of the S. pombe RE007 Vpr strain. Potency, µM (titrated, usually from 92.2 µM), most hits filed as inhibitors. S. pombe RE007 Vpr strain, BacTiter-Glo ATP luminescence, 24 h. 360,000 tested, 0.21% active; active = well fitted falling curve with a large enough effect; inconclusive = small, poorly fitted or top-dose-only effect; inactive = no such curve, though single readings can be large or run the other way; also: nearly all actives have a fitted effect of over 50% in size
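Fission yeast strain RE007, carrying one chromosomally integrated HIV-1 vpr copy, was seeded at OD 0.01 in PMG+AL medium with 23 nL pinned compound. After 24 h at 30 °C and 99% humidity, viability was read by BacTiter-Glo luminescence.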
A number is an active result; n = inactive; u = inconclusive; x = no result given; ! = not active in a repeat. Only some compounds are listed: those with a hit (about 3.3% of all), similar ones and a draw of the others. Unless noted, calls follow the shape of the dose curve; as a rule, active = well fitted curve in the direction sought with a large enough effect; inconclusive = small, poorly fitted or top-dose-only effect, or another doubt; inactive = no such curve, though single readings can be large; an effect the other way counts as inactive or inconclusive.

SMILES	SARS PLP yeast	TbPYK inhibitor	Sm TGR inh	AmpC no deterg	AmpC detergent	RE007 growth inh
Cc1cc(C(=O)OCC(=O)Nc2ccccc2F)c(C)o1	n	n	n	n	u	n
CCOC(=O)c1sc(=S)n(C)c1NC(=O)c1ccc(OC)cc1	n	n	n	n	n	n
CCn1c(C)c2c(C)nnc(C)c2c1C	n	n	45µM	n	n	n
CCOC(=O)C1CCN(Cc2cc(Cl)c3ccccc3c2O)CC1	n	n	4.5µM	n	n	u
O=C(O)C1CCC(=O)N1C1c2ccccc2Oc2ccccc21 (stereo not drawn)	n	n	n	n	n	n
O=C(CSc1nc2c([nH]c3ccccc32)c(=O)n1-c1cccc(Cl)c1)NCc1ccccc1	x	n	n	x	n	x
COC(=O)C1=C(C)N(Cc2ccccc2)C(=O)N[C@H]1c1ccc(Br)cc1	n	n	n	n	n	n
COc1ccc(-c2nc3c4ccccc4n(CC(=O)Nc4cc(F)ccc4F)c(=O)n3n2)cc1	x	n	n	x	n	x
CC(C)CC(C(=O)Nc1oc(-c2ccco2)c(-c2ccco2)c1C#N)N1C(=O)c2ccccc2C1=O (stereo not drawn)	n	n	56.2µM	n	u	n
COc1ccc(NC(=O)c2ccc3c(=O)n4nc(Nc5ccccc5C)sc4nc3c2)cc1Cl	x	n	n	x	n	x
CCCS(=O)(=O)c1nc(S(=O)(=O)c2ccc(C)cc2)c(N2CCC(O)CC2)s1	n	n	n	n	n	n
CCN(c1cccc(C)c1)S(=O)(=O)c1cc2c(cc1C)n(C)c(=O)c(=O)n2C	x	n	n	x	n	x
CCc1nc(SCC(=O)N2CCN(c3ccccc3)CC2)c2c(=O)n(C)c(=O)n(C)c2n1	n	x	n	n	n	x
O=C(NCc1ccc(Cl)cc1)C1CCN(S(=O)(=O)c2ccccc2)CC1	n	n	25µM!	n	n	n
Cc1cc(C)cc(NC(=O)CN2C(=O)c3ccccc3Sc3ncccc32)c1	x	n	n	x	n	x
Cc1csc2nc(COc3ccc(NC(=O)COc4ccccc4F)cc3)cc(=O)n12	x	n	n	x	n	x
CCCc1nc2oc3c(NCC4CCCO4)ncnc3c2c2c1COC(C)(C)C2 (stereo not drawn)	n	n	n	n	n	n
Fc1ccc(Nc2c(-c3c[nH]c4ccccc34)nc3ccccn23)cc1	x	n	n	x	n	x
O=C(c1cccc(C(F)(F)F)c1)C1CCCN(Cc2ccccc2O)C1 (stereo not drawn)	n	n	n	n	n	n
O=c1cc(-c2ccccc2)n2c(SCc3c(F)cccc3Cl)nnc2[nH]1	x	n	n	x	n	x
CC1=CCC2C(=O)N(c3ccccc3OC(=O)c3ccccc3F)C(=O)C2C1 (stereo not drawn)	n	n	n	10µM	n	n
ClCc1cc2ccccc2nc1Cl	n	n	32µM	n	n	n
COc1ccc(OC)c(NC(=O)Nc2ccc3c(c2)CCC3)c1	n	n	n	8.9µM	n	n
O=C(Nc1ccc(S(=O)(=O)N2CCC(c3nc4ccccc4s3)CC2)cc1)c1ccccc1	x	n	n	x	n	x
CC(=O)Nc1ccc(NC(=O)CSc2nc3ccccc3c(=O)n2CCCN2CCOCC2)cc1	n	n	x	n	x	n
SMILES	SARS PLP yeast	TbPYK inhibitor	Sm TGR inh	AmpC no deterg	AmpC detergent	RE007 growth inh
Cc1ccc(N(C(=O)Cn2nnc3ccccc32)C(C(=O)NCc2ccccc2)c2ccccn2)cc1 (stereo not drawn)	n	n	n	n	n	n
C#CCOCCOCCOCCNc1nc(N2CCOCC2)nc(N2CCN(C(=O)[C@H](CCC(=O)O)n3cc(C(N)[C@H](C)CC)nn3)CC2)n1 (stereo partly drawn)	n	n	20µM	n	n	n
Cc1ccc(N2C(=O)[C@@H]3[C@H](C2=O)[C@H]2C=C(C(=O)c4ccccc4)C=CN2[C@@H]3C(=O)c2ccc(Cl)cc2)cc1	n	n	40µM	n	n	n
Cc1ccc(O)c(C2=NNC(c3ccc(Cl)cc3)C2)c1 (stereo not drawn)	n	n	45µM	n	n	n
O=C(N/N=C/c1ccc(O)c(O)c1)c1cccc(S(=O)(=O)N2CCCCC2)c1	n	n	n	14µM	n	n
O=C(NCCCNC(=O)c1ccc(-c2cc(Cl)ccc2Cl)o1)c1cnccn1	n	n	n	n	n	n
CNC(=O)COC(=O)c1ccccc1C(=O)c1ccc(Cl)c([N+](=O)[O-])c1	n	n	35µM	n	u	n
c1coc(-c2nnc3sc(-c4cccs4)nn23)c1	n	n	18µM	n	n	n
Cc1ccc(-c2nc(CS(=O)CC(=O)NCCc3ccc(Cl)cc3)c(C)o2)cc1 (stereo not drawn)	x	n	n	x	n	x
O=C(COC(=O)c1ccc(S(=O)(=O)N2CCCC2)cc1)NCc1ccco1	n	n	40µM	n	n	n
Nc1cccc(C2=Nc3cccc4cccc(c34)N2)c1	n	n	n	n	n	n
COc1ccc(/C=N/N=C2/CC(C)(C)Cc3n[nH]c(=O)cc32)cc1	n	n	13µM	n	n	n
CS(=O)(=O)c1ccc(C(=O)OC2CCOC2=O)cc1[N+](=O)[O-] (stereo not drawn)	n	n	2.82µM	n	n	n
O=C(NCCN1CCOCC1)c1ccc2c(c1)N(Cc1ccc(F)cc1)C(=O)CS2	n	n	n	45µM	u	n
O=C(/C=C/c1ccc([N+](=O)[O-])cc1)c1cccnc1	n	n	15.8µM	n	n	15.8µM
Cc1cc(NC(=O)COC(=O)c2cc([N+](=O)[O-])ccc2N2CCOCC2)ccc1Br	n	n	n	31.6µM	u	n
CSc1nn(Cc2ccc(F)cc2)c(N(C(C)=O)C(C)=O)c1S(=O)(=O)c1ccccc1	x	n	n	x	n	x
CCOc1ccc(NC(=O)CC2C(=O)N(c3ccc(OC)cc3)C(=O)N2C2CCCCC2)cc1 (stereo not drawn)	x	n	n	x	n	x
COc1ccccc1CN1CC(C(=O)NCCc2ccc(C)o2)CCC1=O (stereo not drawn)	n	n	25µM	n	n	n
O=S(=O)(/N=C(/Sc1ccccc1)c1ccccc1)c1ccccc1	n	n	1.8µM	n	n	n
COc1cccc(CNC(=O)c2cc(S(=O)(=O)N3CCCCC3)cn2C)c1	x	n	n	x	n	x
O=C(COC(=O)c1cnccn1)c1ccc(Cl)c([N+](=O)[O-])c1	n	n	40µM	n	n	n
COCCOC(=O)c1[nH]c2c(c1C)C(=O)C(C(=O)OC)C(C)C2 (stereo not drawn)	n	n	n	n	n	n
Cc1ccc2nc(-c3cccc(NC(=O)CSc4ccc(Cl)cc4)c3)oc2c1	x	n	n	x	n	x
CCNC(=S)Nc1cccc(S(=O)(=O)NC2=NCCC2)c1	n	n	n	n	n	n
